Laboratory results taken from PubChem BioAssay AID488890 (Southern Research Specialized Biocontainment Screening …, 2010).
Hit rate of the full screen: of about 320,000 compounds, about 1,300 (0.41%) were called active. Inconclusive results (about 3%) are left out. The rule behind the calls is not given here. A selection follows. Measured potencies and affinities stand elsewhere.

assay: growth inhibition of non-replicating M. tuberculosis (AID 488890); details: Mycobacterium tuberculosis non-replicating, at 25 µM, stronger effect = higher value;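 note: plate controls were DMSO cells for no effect and high antibiotic wells for full effect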

Which inhibition does the source give for `COc1ccccc1C(=O)N1CCC(C(=O)c2ccc(F)cc2)CC1` here?
Its inhibition is 5.17%.

For `O=C(O)C1CCCN(S(=O)(=O)c2ccccc2[N+](=O)[O-])C1` (stereo not given), which inhibition is on record?
The inhibition was -3.19%.

Which inhibition does the source give for `CC(=O)c1cccc(NC(=O)CCc2nnc3ccc(N4CCN(C)CC4)nn23)c1` here?
Its inhibition is 1.24%.

With `COC(=O)c1[nH]nc(C(=O)OC(C)(C)C)c1-c1ccccc1` as the compound, how does the inhibition read?
The inhibition was 0.97%.

Which inhibition does the source give for `COc1ccc(C(=O)NCC(C)NC(=O)c2ccc(OC)c(Br)c2)cc1Br` (stereo not given) here?
Its inhibition is -0.81%.

For `CCC(Oc1ccc(F)cc1)C(=O)N1CCCCCCC1` (stereo not given), which inhibition is on record?
The inhibition was -13.2%.

Which inhibition does the source give for `COCCNC(=O)CS(=O)(=O)Cc1nc(-c2ccc(C)cc2)oc1C` here?
The inhibition was -26%.

With `CCC(CO)Nc1ncnc2onc(-c3ccc(F)cc3)c12` (stereo not given) as the compound, how does the inhibition read?
Its inhibition is -5.65%.

With `Cc1nnsc1C(=O)N1CCN(c2cc(C(F)(F)F)ccn2)CC1` as the compound, how does the inhibition read?
The inhibition was 1.32%.

Which inhibition does the source give for `Cc1ccc(N(C(=O)CS(=O)CC(=O)Nc2ccc(F)cc2)C(C)C(=O)NC(C)(C)C)cc1` (stereo not given) here?
The inhibition was -2.13%.

With `CC1CCCCN1S(=O)(=O)c1ccc([N+](=O)[O-])cc1` (stereo not given) as the compound, how does the inhibition read?
The inhibition was -4.65%.

With `Cc1ccc(NC(=O)COC(=O)Cn2c(C)csc2=O)cc1` as the compound, how does the inhibition read?
Its inhibition is 7.46%.

Which inhibition does the source give for `COCCn1c(C)cc(C(=O)COC(=O)c2cccc(O)c2)c1C` here?
Its inhibition is -6.95%.

With `COCCn1c(C)cc(C(=O)COC(=O)c2ccc(S(=O)(=O)N(C)C)cc2)c1C` as the compound, how does the inhibition read?
Its inhibition is -12.9%.

With `COc1ccc([N+](=O)[O-])cc1NC(=O)c1cncc(Br)c1` as the compound, how does the inhibition read?
Its inhibition is 36.5%.

For `CCOCCCNC(=O)C(c1ccccc1)N(Cc1ccc2c(c1)OCO2)C(=O)c1ccccc1O` (stereo not given), which inhibition is on record?
Its inhibition is 4.13%.

For `Cc1cccc(C(=O)Nc2cccc(OC(=O)c3cccc(C)c3)c2)c1`, which inhibition is on record?
Its inhibition is 51.4%.

Which inhibition does the source give for `Cc1cccc(C(=O)Nc2cccc(OCC(=O)O)c2)c1` here?
Its inhibition is -11.3%.

With `O=C(O)COc1cccc(NC(=O)c2ccccc2)c1` as the compound, how does the inhibition read?
Its inhibition is -6.49%.

For `COC(=O)COc1cccc(NC(=O)c2cc(OC)cc(OC)c2)c1`, which inhibition is on record?
Its inhibition is 58.8%.

For `Cc1cccc(N(C(=O)c2snc(C(N)=O)c2N)C(C(=O)NCc2ccccc2)c2ccncc2)c1` (stereo not given), which inhibition is on record?
Its inhibition is 11.8%.

For `O=C(COc1ccc(-n2cnnn2)cc1)Nc1cccc(Cl)c1Cl`, which inhibition is on record?
The inhibition was 5.43%.

Which inhibition does the source give for `Cc1nnc(N/N=C/c2ccccc2C(F)(F)F)n1N` here?
The inhibition was 3.91%.

With `Cc1cc(Cl)nc(Cl)c1C(=O)NCCc1ccccc1` as the compound, how does the inhibition read?
The inhibition was 5.34%.

Which inhibition does the source give for `CC(C)Cc1nnc(NC(=O)CCC(=O)Nc2ccc(Cl)cc2)s1` here?
The inhibition was 12.6%.

For `CCc1nnc(NC(=O)CCS(=O)(=O)c2ccc(C)cc2)s1`, which inhibition is on record?
Its inhibition is 77.7%.

For `C=CCOC(=O)/C(=C\c1ccccc1)NC(=O)c1ccco1`, which inhibition is on record?
Its inhibition is -12.7%.

Which inhibition does the source give for `C[C@H](NC(=O)c1nc[nH]c1C(=O)N1CCN(C(=O)OC(C)(C)C)CC1)C(=O)OC(C)(C)C` here?
The inhibition was -4.48%.

Which inhibition does the source give for `O=[N+]([O-])c1ccc(OCCCCN2CCc3ccccc3C2)cc1` here?
Its inhibition is 57.5%.

With `COc1ccc(OCCCN2CCc3ccccc3C2)cc1` as the compound, how does the inhibition read?
The inhibition was 46.6%.
